Screening results: PubChem BioAssay, several laboratories
CYP2C19 inh = human CYP2C19 inhibition; P33261; CYP2C19 Supersomes, luciferin-H EGE luminescence, 30 min; inhibition, % at 5 µM; 21% of 96,000 active; AID 778;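 active means CYP2C19 inhibition above a set limit at 5 µM in the primary screen, cut at about 50% in these data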
CYP2C9 act = increases human cytochrome P450 2C9 activity | activation factor at 5 µM | 1.4% of 96,000 active | recombinant CYP2C9, luciferin-H conversion, luminescence; hits give high values; factor 1 = untreated enzyme, 0 = blocked;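 active means activation factor of 2 or more for CYP2C9 at a 5 µM dose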
Target sequence (P11712 whole entry, looked up): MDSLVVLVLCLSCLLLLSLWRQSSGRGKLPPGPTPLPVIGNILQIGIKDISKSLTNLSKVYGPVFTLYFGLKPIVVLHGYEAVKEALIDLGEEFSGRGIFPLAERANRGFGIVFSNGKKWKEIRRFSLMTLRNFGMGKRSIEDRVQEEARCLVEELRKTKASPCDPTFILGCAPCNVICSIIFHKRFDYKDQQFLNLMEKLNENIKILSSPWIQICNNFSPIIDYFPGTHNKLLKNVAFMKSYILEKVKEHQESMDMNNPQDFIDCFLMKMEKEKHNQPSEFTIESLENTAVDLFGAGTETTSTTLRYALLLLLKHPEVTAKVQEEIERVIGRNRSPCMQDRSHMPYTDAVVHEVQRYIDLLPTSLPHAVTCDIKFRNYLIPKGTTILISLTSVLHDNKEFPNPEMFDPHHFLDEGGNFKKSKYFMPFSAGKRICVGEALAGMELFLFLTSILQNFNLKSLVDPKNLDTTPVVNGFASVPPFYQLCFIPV
CYP2C9 inh = inhibitors of human CYP2C9; 20% of 96,000 active; P11712; CYP2C9 Supersomes, luciferin-H conversion, luminescence; AID 777; inhibition, % at 5 µM;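 active means blocking of liver enzyme CYP2C9 beyond about 50% at 5 µM, limit read from the data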
sEH inhibitor = soluble epoxide hydrolase (human) inhibition; inhibition, % at 2 µM; 0.34% of 91,000 active; recombinant human sEH enzymatic activity assay; P34913; in the data active means inhibition above about 80%
sEH activator = soluble epoxide hydrolase (human) activation; purified human sEH enzymatic activity, activator screen; activation, % at 2 µM; 0.04% of 91,000 active; in the data active means activation above about 37%
CYP2C19 activ = activators of human cytochrome P450 2C19; P33261; recombinant CYP2C19, luciferin-H EGE luminescence; hits give high values; 0 = fully inhibited enzyme, 1 = untreated enzyme; activation factor at 5 µM; 96,000 tested, under 10 active; AID 1025;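 active means activation factor of at least 2 at 5 µM in the primary screen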
Each line names hits and unclear results; the compound was inactive in the other large screens. This is a sample that favours compounds with a hit; in the whole collection about 27% have one here.

Cc1ccc(C(=O)C(C(=O)/C=C/c2ccccc2)=C2SCCCS2)cc1	none (no result: CYP2C19 inh, CYP2C9 act, CYP2C9 inh, CYP2C19 activ)
CCn1cc(SCC(N)=O)c2ccccc21	none (no result: sEH inhibitor, sEH activator)
O=C(Nc1ccccc1N1CCN(C(=O)c2ccc(Cl)cc2)CC1)c1ccc2c(c1)OCO2	CYP2C19 inh 90, CYP2C9 inh 84
CCNc1nc(N)c(C(=C(C#N)C#N)c2ccccc2)s1	none
COc1ccc(NC(=O)c2cc3nc(-c4ccccc4)cc(-c4ccccc4)n3n2)c(OC)c1	CYP2C9 inh 77
C=CCn1c(SCC(C)=O)nnc1-c1cc(-c2ccccc2)sc1N	none (no result: CYP2C19 inh, CYP2C9 act, CYP2C9 inh, CYP2C19 activ)
O=C(Nc1ccc(S(=O)(=O)N2CCCC2)cc1)N1c2ccccc2Sc2ccccc21	CYP2C9 inh 74.3
CC1CCN(S(=O)(=O)c2cccc(-c3csc(-c4cccnc4)n3)c2)CC1	CYP2C19 inh 85, CYP2C9 inh 79
Cc1occc1-c1nnc(SCC(=O)N(C)CCC#N)n1N	none
CCOc1cc(/C=N/O)cc(Br)c1OCc1ccc(Cl)cc1	none
CCOC(=O)Nc1ccc2c(c1)N(C(=O)CCN1CCOCC1)c1ccccc1S2	CYP2C19 inh 65
CCOc1ccccc1OCC(=O)O	none
Cc1ccc(S(=O)(=O)Cc2ccc(C(=O)NCc3cccs3)o2)cc1	CYP2C9 inh 72.2
COCCn1c(SCc2ccc(C(=O)OC)o2)nc2ccccc2c1=O	CYP2C19 inh 98, CYP2C9 inh 92
C=CCn1c(=NC(=O)C2CCCCC2)sc2cc(NC(C)=O)ccc21	CYP2C9 inh 67.7 (no result: sEH inhibitor, sEH activator)
CC1(C)Cc2c(sc3nc(SCC(=O)NCc4ccco4)n(-c4ccccc4)c(=O)c23)CS1	CYP2C9 inh 54
Cn1nnc2cc(C(=O)N3CCCCCC3)ccc21	none (no result: CYP2C19 inh, CYP2C9 act, CYP2C9 inh, CYP2C19 activ)
Cc1onc(-c2ccccc2Cl)c1C(=O)N/N=C(\N)COc1ccc(Cl)cc1	none
O=C(NCCC(=O)N1CCNC1=O)OCc1ccccc1	none (no result: sEH inhibitor, sEH activator)
CCn1c(SC(C)C(=O)OC)nnc1-c1c[nH]c2ccccc12 (stereo not given)	CYP2C19 inh 66 (no result: sEH inhibitor, sEH activator)
Cc1ccccc1CSCC(Nc1ccc(C(=O)O)cc1[N+](=O)[O-])C(=O)O (stereo not given)	CYP2C9 inh 69.3
On1onc2c3cc(-c4ccccc4)nc3ccc21	CYP2C9 inh 65.4
CC1Cc2ccccc2N1C(=O)CSc1nnc2c(n1)[nH]c1ccc(F)cc12 (stereo not given)	none (no result: CYP2C19 inh, CYP2C9 act, CYP2C9 inh, CYP2C19 activ)
Cc1ccc(-c2cc(C(=O)Nc3ccccc3C)c3ccccc3n2)o1	none (no result: CYP2C19 inh, CYP2C9 act, CYP2C9 inh, CYP2C19 activ)
COCCN(CCOC)Cc1cc(=O)oc2cc3c(cc12)CCC3	CYP2C19 inh 76.9
COC(=O)c1ccccc1NC(=O)Cn1nnc(-c2ccc(OC)cc2)n1	none (no result: CYP2C19 inh, CYP2C9 act, CYP2C9 inh, CYP2C19 activ)
CN(C)Cc1nc2ccccc2c(=O)n1Cc1nc(C(C)(C)C)cs1	CYP2C19 inh 82.0, CYP2C9 inh 93.0
Cc1ccccc1NC(=O)CSc1nc2c(c(-c3ccco3)c1C#N)CCCC2	none
COc1ccc(Oc2c(C=O)c3ccccc3n2C)cc1	CYP2C19 inh 69.2
CC1Cc2ccccc2N1S(=O)(=O)c1cccc(C(=O)OCC(=O)NC2CCS(=O)(=O)C2)c1 (stereo not given)	CYP2C19 inh 60, CYP2C9 inh 63
Cc1nn(CC(=O)NCCc2ccccc2)c(=O)c2ccccc12	none
Cc1cc(/C=N/n2cnnc2)c(C)n1-c1ccc(OCc2ccc(Cl)cc2Cl)cc1	none
COC(=O)Nc1c(C(=O)OC)cc(OC)c(OC)c1OC	none
CCC(C)NC(=O)c1ccc(CS(=O)(=O)Cc2ccc(Cl)cc2)o1 (stereo not given)	CYP2C19 inh 67, CYP2C9 inh 63
Cc1ccc(N2C(=O)c3ccccc3C2O)nc1 (stereo not given)	CYP2C19 inh 79 (no result: sEH inhibitor, sEH activator)
COc1cc(C(C[N+](=O)[O-])c2c(C)[nH]c3ccccc23)cc(OC)c1OC (stereo not given)	CYP2C19 inh 97.8, CYP2C9 inh 72.2
CC1CCCN(S(=O)(=O)c2ccc(NC(=O)c3cccc(-n4cnnn4)c3)cc2)C1 (stereo not given)	sEH inhibitor 95.8
CC(=O)c1c(C)n(CCO)c2ccc(O)cc12	none
CCc1c(C)nc2ncnn2c1N1CCC(C(=O)Nc2ccc(C)cc2)CC1	CYP2C9 inh 58.9, sEH inhibitor 83.3
COc1cc2c(cc1OC)CN(c1ccc(-c3ccccc3OC)nn1)CC2	CYP2C19 inh 62.5, CYP2C9 act 2.4 (no result: sEH inhibitor, sEH activator)
COc1cccc(C(=O)NCc2ccc(-c3nc4ccccc4s3)cc2)c1	CYP2C9 inh 82
CCCCN(C(=O)Nc1ccc(OCC)cc1)C1CCN(C(C)=O)CC1	none
COC(=O)c1cc(C(=O)c2cccc(Cl)c2Cl)cn1C	CYP2C19 inh 90, CYP2C9 act 2
COc1cccc(-c2nc(Cc3ccc(OC)c(OC)c3)no2)c1	CYP2C19 inh 57.5 (no result: sEH inhibitor, sEH activator)
O=C(COc1ccccc1Cl)NC(=S)N1CCc2ccccc21	none
COc1cc(/C=N/n2cnnc2)ccc1OCc1ccccc1	CYP2C19 inh 70, CYP2C9 inh 68
CCCCn1nc2cc(C(=O)NC3CCCc4ccccc43)ccc2c1OCC (stereo not given)	none
O=S(=O)(c1cccc(-c2csc(-c3cccnc3)n2)c1)N1CCCCC1	CYP2C19 inh 94, CYP2C9 inh 94
COC(=O)c1ccc(N/C=C/C(=O)c2ccc(OC)c(OC)c2)cc1	none
O=C1c2cc(S(=O)(=O)NCCCO)ccc2-c2ccc(S(=O)(=O)NCCCO)cc21	CYP2C9 inh 58
Cc1ccc(C(=O)COC(=O)c2cc(Cl)nc3ccccc23)cc1	CYP2C19 inh 65
CCOC(=O)C1C(=O)Nc2nc3ccccc3n2C1C(C)C (stereo not given)	none
Cc1nc(CS(=O)c2ccc(Cl)cc2)cc(NCc2ccc(Cl)cc2Cl)n1 (stereo not given)	CYP2C19 inh 91.3, CYP2C9 inh 96.3
O=c1[nH]c(SCc2ccccc2Cl)nc2c1cnn2-c1ccccc1	none (no result: sEH inhibitor, sEH activator)
COc1ccc(C2C3=C(N=C4SCC(=O)N42)c2ccccc2CC3)cc1 (stereo not given)	CYP2C19 inh 95.3, CYP2C9 inh 90.7
CC1=C(C(=O)Nc2ccccc2C)C(c2cccnc2)n2nc(CCCO)nc2N1 (stereo not given)	CYP2C9 inh 52.9
COCCNC(=O)c1ccc2c(c1)nc(C)n2-c1cc(OC)c(OC)c(OC)c1	none
CCN(Cc1ccccc1)C(c1ccc(C)cc1)c1nnnn1C(C)(C)C (stereo not given)	none
N#CCC(=O)NCCCOC(=O)Nc1ccc(Cl)c(Cl)c1	none
N#C/C(=N\Nc1cccc(Cl)c1)C(=O)c1ccccc1	CYP2C9 inh 63.0
COc1ccc(-c2nc(CS(=O)CC(=O)N3CCCC3)c(C)o2)cc1 (stereo not given)	CYP2C9 inh 70.6 (no result: sEH inhibitor, sEH activator)
COc1ccc(S(=O)(=O)Nc2ccc(F)c(Cl)c2)cc1OC	CYP2C19 inh 100, CYP2C9 inh 56 (no result: sEH inhibitor, sEH activator)
CCOc1cc(C2CC(=O)NC(SCC)=C2C#N)ccc1O (stereo not given)	none (no result: sEH inhibitor, sEH activator)
COc1ccc(C2Nc3ccccc3C(=O)N2c2ccc(C)cc2)cc1Cn1nnc2ccccc21 (stereo not given)	CYP2C19 inh 51, CYP2C9 inh 81
